Data: PubChem BioAssay (EPA / NIEHS)
Inconclusive results are not listed. Calls of active or inactive are those of the source. Rule for the calls: active = hit-call score of the fitted dose curve at least 0.9, where 1 is the maximum; inconclusive = response in the unintended direction; inactive = score below 0.9.

Assay: CCTE_Simmons_MITO_viability: CellTiter-Glo Viability Assessment for CCTE's HepG2 Seahorse XF Respirometric Screening Assay [post-hoc], Simmons Lab (AID 2284007);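 for AC50: cells exposed to chemical for 90 min before the ATP read; actives lower ATP signal relative to DMSO baseline meaning reduced viability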
Procedure: CCTE_Simmons_MITO is cell-based, respirometric assay using HepG2 cells and a Seahorse XF Analyzer to measure oxygen consumption rates over four temporal phases spanning a total of 72 minutes: pre-injection (pre-treatment), basal (following test compound injection), maximal (following FCCP uncoupler injection), and inhibited (following rotenone/antimycin A injection)CCTE_Simmons_MITO_viability is one of 4 assay components measured from the CCTE_Simmons_MITO assay. It is designed to make measurements of ATP content, a form of viability reporter, as detected with bioluminescence signals by Luciferase-coupled ATP quantitation technology. Data from the assay component CCTE_Simmons_MITO_viability was analyzed at the endpoint, CCTE_Simmons_MITO_viability, in the positive analysis fitting direction relative to DMSO as the negative control and baseline of activity. Using a type of viability reporter, measures of ATP content for loss-of-signal activity can be used to understand the viability. To generalize the intended target to other relatable targets, this assay endpoint is annotated to the cell cycle intended target family, where the subfamily is cytotoxicity.
Test chemicals were administered as a titrated series of 7 concentrations from 125 nM up to 100 uM [final] for 90 minutes prior to single endpoint detection. Three biological replicates of technical singles were run for every chemical concentration tested. Dimethylsulfoxide [DMSO] was used as the vehicle control. Dichlone [DCNQ] was used as the positive control and was administered as a titrated series of 8 concentrations from 10 nM up to 100 uM [final].

With CCNP(=S)(OC)O/C(C)=C/C(=O)OC(C)C (centres undefined) as the molecule, how does the outcome read?
Its outcome is “inactive”.

With CC(C)(C)C(=O)C(Oc1ccc(Cl)cc1)n1cncn1 (centres undefined) as the molecule, how does the outcome read?
The outcome was “inactive”.

For CCN(CC)C(=O)C(C)Oc1cccc2ccccc12 (centres undefined), which AC50 is on record?
The AC50 was 50 µM (active).

For COCC(C)N(C(=O)CCl)c1c(C)csc1C (centres undefined), which outcome is on record?
Its outcome is “inactive”.

With CCN(CC)c1nc(C)cc(OP(=S)(OC)OC)n1 as the molecule, how does the outcome read?
Its outcome is “inactive”.

For CCOP(=O)(OCC)Oc1nc(Cl)c(Cl)cc1Cl, which AC50 is on record?
The AC50 was 10.7 µM (active).

For CCCCC(O)(Cn1cncn1)c1ccc(Cl)cc1Cl (centres undefined), which AC50 is on record?
The AC50 was 10.1 µM (active).

With CCOP(=S)(OCC)Oc1nc(Cl)n(C(C)C)n1 as the molecule, how does the outcome read?
The outcome was “inactive”.

With O=C1C2CC=CCC2C(=O)N1SC(Cl)(Cl)Cl (centres undefined) as the molecule, how does the outcome read?
Its outcome is “inactive”.

With Cn1c(-c2ccccc2)cc(-c2ccccc2)[n+]1C as the molecule, how does the outcome read?
The outcome was “inactive”.

With N#Cc1c[nH]cc1-c1cccc2c1OC(F)(F)O2 as the molecule, how does the outcome read?
Its outcome is “inactive”.

Which outcome does the source give for CC1(C)C(C=C(Cl)Cl)C1C(=O)OC(C#N)c1cccc(Oc2ccccc2)c1 (centres undefined) here?
Its outcome is “inactive”.

Which outcome does the source give for CO/N=C(/C1=NOCCO1)c1ccccc1Oc1ncnc(Oc2ccccc2Cl)c1F here?
Its outcome is “inactive”.

Which outcome does the source give for Cc1c(COC(=O)[C@@H]2[C@H](/C=C(\Cl)C(F)(F)F)C2(C)C)cccc1-c1ccccc1 here?
The outcome was “inactive”.
